The record followed here is PubChem BioAssay (Tox21).

The target in assay [1] is Thyrotropin-releasing hormone receptor (Homo sapiens) (UniProt P34981). In words: qHTS assay to identify small molecule agonists of the thyrotropin-releasing hormone receptor (TRHR) signaling pathway (AID 1346891; calls by dose curve;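 note: HEK293 cells expressing TRHR with calcium dye readout; series mostly up to about 58 µM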). Summed up:
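HEK293/TRHR cells, 1500 per well, 18 h 37 °C; Ca dye 2 h 37 °C; pin-tool compound addition (agonist mode); kinetic fluorescence 3 min, 1 s reads; 15 concentrations, triplicate.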
A general note: qHTS replaces the single test concentration by a dilution series.

Assay [2] in a line: Human pregnane X receptor (PXR) small molecule agonists, qHTS cell viability counter screen (AID 1346977). Note: nearly all actives have a fitted effect of over 50% in size. Summed up: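 Fluorescence read-out (CellTiter-Fluor) of viability in PXR-Luc HepG2 cells, multiplexed with the luciferase agonist read. Compounds in DMSO added after 5hr plating; 24hr total exposure at 37C, 5% CO2.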
Assay [3] in a line: Caspase-3/7 induction in HepG2 cells by small molecules, qHTS assay (AID 1346978). Note: nearly all actives have a fitted effect of over 15% in size. Summed up: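 Wild-type HepG2 cells, 2,000/well, settled 5 hr at 37 C and 5% CO2, then compound-treated for 17 hr; caspase-3/7 activity read by luminescent Caspase-Glo 3/7 after 30 min at room temperature.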
A short description of assay [4]: Caspase-3/7 induction in CHO-K1 cells by small molecules, qHTS cell viability counter screen (AID 1346979). Note: nearly all actives have a fitted effect of over 35% in size. In a few lines:
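CHO-K1 wt, 1,500 cells/well; 5hr pre-incubation 37C/5% CO2; compound pin transfer (DMSO); 16hr exposure; CellTiter-Fluor added, 1hr, fluorescence read.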

Assay [5] can be described thus: Caspase-3/7 induction in CHO-K1 cells by small molecules, qHTS assay (AID 1346980). Note: nearly all actives have a fitted effect of over 15% in size. In a few lines:
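Wild-type CHO-K1 cells exposed to compounds for 17hr at 37 C, 5% CO2. Caspase-3/7 activity then measured by Caspase-Glo 3/7 luminescence after 30min at room temperature.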

Assay [6] in a line: Caspase-3/7 induction in HepG2 cells by small molecules, qHTS cell viability counter screen (AID 1346981). Note: series mostly up to about 92 µM; nearly all actives have a fitted effect of over 30% in size. Summed up: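 HepG2, WT, 2,000 cells/well; 5 hr pre-incubation 37 C/5% CO2; compound pin-transferred from DMSO; 16 hr exposure; CellTiter-Fluor, 1 hr; fluorescence read.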
In assay [7] the target is Nuclear receptor subfamily 1 group I member 2 (Homo sapiens) (UniProt O75469). In words: Human pregnane X receptor (PXR) small molecule agonists, qHTS assay (AID 1346982). Note: nearly all actives have a fitted effect of over 35% in size. Note: potency is the fitted concentration of half-maximal effect. Summed up:
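Luciferase signal from ONE-Glo (30 min, room temperature) measured activation of hPXR-driven CYP3A4 reporter expression in PXR-Luc HepG2 cells treated with compounds for 24 hr at 37 C.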

Assay [8] deals with Acetylcholinesterase (Homo sapiens) (UniProt P22303). In words: Acetylcholinesterase (AChE) small molecule antagonists: colormetric cell-based qHTS assay (AID 1347395; calls by dose curve; note: nearly all actives have a fitted effect of over 30% in size). In a few lines: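 SH-SY5Y cells; cpd 30 min 37 C; + DTNB/acetylthiocholine, 90 min 37 C; colorimetric thiocholine read; qHTS.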
Assay [9] has the same target. In words: Acetylcholinesterase (AChE) small molecule antagonists: fluorescence cell-based qHTS assay (AID 1347398; calls by dose curve; note: nearly all actives have a fitted effect of over 50% in size). Particulars: Potency: AChE activity; outcome: AChE activity. In a few lines:
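SH-SY5Y cells (2000/well), attached overnight, incubated with compound 30 min at 37 C. Acetylthiocholine plus Thiolite Green then added for 40 min at room temperature. Thiocholine fluorescence (Ex/Em 490/520 nm) reports cellular AChE activity.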

Assay [10] shares this target. In words: Acetylcholinesterase (AChE) small molecule antagonists: enzyme-based qHTS assay with human liver microsomes (AID 1347399; calls by dose curve; note: nearly all actives have a fitted effect of over 60% in size). Conditions: Potency: qHTS inhibition; outcome: qHTS inhibition. In a few lines:
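Recombinant human AChE (50 mU/mL in the enzyme mix) and human liver microsomes (0.25 mg/mL final) were preincubated with compound and NADPH (0.25 mg/mL final) for 30 min at 37 C. Acetylthiocholine/DTNB was then added; thiocholine was read colorimetrically after 10 min at room temperature.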

The target of assay [11] is Cytochrome P450 2C19 (Homo sapiens) (UniProt P33261). In words: Cytochrome P450 Family 2 Subfamily C Member 19 (CYP2C19) small molecule antagonists: luciferase reporter qHTS assay (AID 1671197). Note: nearly all actives have a fitted effect of over 65% in size. Note: potency is the fitted concentration of half-maximal effect. In a few lines:
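Luminescent readout of CYP2C19 activity: luciferin product detected 20 min after adding detection reagent. Before that, compound and enzyme-substrate mix preincubated 10 min at room temperature; NADPH-regenerating system started a 1 h, 37C reaction. Ketoconazole as positive control.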
In general terms: A reporter such as luciferase makes a cellular process visible.

For assay [12], the target named is Cytochrome P450 2C9 (Homo sapiens) (UniProt P11712). In words: Cytochrome P450 Family 2 Subfamily C Member 9 (CYP2C9) small molecule antagonists: luciferase reporter qHTS assay (AID 1671198). Note: nearly all actives have a fitted effect of over 50% in size. Note: potency is the fitted concentration of half-maximal effect. Summed up:
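P450-Glo proluciferin substrate with CYP2C9 enzyme; 10 min RT preincubation, then NADPH regeneration 1 h at 37C; luciferin detection reagent 20 min RT, luminescence in relative luminescence units.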

Assay [13] has as its target Cytochrome P450 1A2 (Homo sapiens) (UniProt P05177). In words: Cytochrome P450 Family 1 Subfamily A Member 2 (CYP1A2) small molecule antagonists: luciferase reporter qHTS assay (AID 1671199). Note: nearly all actives have a fitted effect of over 50% in size. Note: potency is the fitted concentration of half-maximal effect. In a few lines:
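P450-Glo CYP1A2, 1536-well qHTS: enzyme/proluciferin substrate + cpd (DMSO), 10 min RT; NADPH regen, 1 h RT; detection reagent, 20 min; luminescence, RLU.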

The target of assay [14] is Voltage-gated inwardly rectifying potassium channel KCNH2 (Homo sapiens) (UniProt Q12809). The experiment in a line: Human Ether-a-go-go-Related Gene (hERG) channel small molecule antagonists: fluorescence cell-based qHTS assay (AID 1671200). In a few lines: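 Read-out: thallium influx as a surrogate for potassium, tracked as fluorescence (480 nm ex/540 nm em) every second for 2 min after Stimulus Buffer addition in dye-loaded hERG-U2OS cells.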
In general terms: hERG is a cardiac potassium channel; its block is linked to QT prolongation.

Assay [15] concerns the target Cytochrome P450 3A4 (Homo sapiens) (UniProt P08684). In words: Cytochrome P450 Family 3 Subfamily A Member 4 (CYP3A4) small molecule antagonists: luciferase reporter qHTS assay (AID 1671201). Note: nearly all actives have a fitted effect of over 50% in size. Note: potency is the fitted concentration of half-maximal effect. In a few lines:
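Luminescent readout (RLU) proportional to CYP3A4 activity, from luciferin generated off a proluciferin substrate. Enzyme–substrate mix plus compound 10 min at room temp, NADPH regeneration 1 h, detection reagent 20 min.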

The target in assay [16] is Acetylcholinesterase (Homo sapiens) (UniProt P22303). The experiment in a line: Acetylcholinesterase (AChE) small molecule antagonists: enzyme-based qHTS assay (AID 1347397; calls by dose curve; note: nearly all actives have a fitted effect of over 55% in size). Conditions: Potency: AChE enzyme activity inhibition; outcome: AChE enzyme activity inhibition. Summed up:
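Recombinant human AChE (50 mU/mL) preincubated with compound 30 min at room temperature; acetylthiocholine plus DTNB then added, and thiocholine formation read colorimetrically after 10 min at room temperature. DMSO served as vehicle control.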

For assay [17], the target named is Cytochrome P450 2D6 (Homo sapiens) (UniProt P10635). In words: Cytochrome P450 Family 2 Subfamily D Member 6 (CYP2D6) small molecule antagonists: luciferase reporter qHTS assay (AID 1671196). Note: nearly all actives have a fitted effect of over 50% in size. Note: potency is the fitted concentration of half-maximal effect. Summed up: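 Read-out is luminescence from luciferin formed by CYP2D6 turnover of a proluciferin substrate, recorded as relative luminescence units. Reactions ran 1 h at room temperature after NADPH regeneration solution was added.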

Values without a mark were called inactive. Results filed as inconclusive are left out. Activity calls are given as the source filed them. Unless noted, calls come from the whole dose curve; as a rule, active = well fitted curve in the direction sought with a large enough effect in the repeat runs; inconclusive = weak or mixed curves; inactive = no such curve, though single readings can be large; an effect the other way counts as inactive or inconclusive.

Chain of Cytochrome P450 1A2 (Homo sapiens) (P05177 whole entry, looked up): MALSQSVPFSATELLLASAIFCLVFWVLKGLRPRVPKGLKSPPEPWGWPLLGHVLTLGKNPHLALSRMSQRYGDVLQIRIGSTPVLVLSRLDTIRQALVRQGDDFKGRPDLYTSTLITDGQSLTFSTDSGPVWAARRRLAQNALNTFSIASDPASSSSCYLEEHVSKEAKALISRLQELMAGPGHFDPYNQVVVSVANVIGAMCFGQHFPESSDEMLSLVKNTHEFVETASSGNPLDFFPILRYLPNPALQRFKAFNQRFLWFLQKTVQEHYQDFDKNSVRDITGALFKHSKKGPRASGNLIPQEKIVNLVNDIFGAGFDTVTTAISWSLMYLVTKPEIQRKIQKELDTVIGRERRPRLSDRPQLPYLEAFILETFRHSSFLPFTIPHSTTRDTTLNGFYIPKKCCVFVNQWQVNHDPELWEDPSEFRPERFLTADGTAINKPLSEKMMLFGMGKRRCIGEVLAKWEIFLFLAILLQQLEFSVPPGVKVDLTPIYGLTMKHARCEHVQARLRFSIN
Chain of Thyrotropin-releasing hormone receptor (Homo sapiens) (P34981 whole entry, looked up): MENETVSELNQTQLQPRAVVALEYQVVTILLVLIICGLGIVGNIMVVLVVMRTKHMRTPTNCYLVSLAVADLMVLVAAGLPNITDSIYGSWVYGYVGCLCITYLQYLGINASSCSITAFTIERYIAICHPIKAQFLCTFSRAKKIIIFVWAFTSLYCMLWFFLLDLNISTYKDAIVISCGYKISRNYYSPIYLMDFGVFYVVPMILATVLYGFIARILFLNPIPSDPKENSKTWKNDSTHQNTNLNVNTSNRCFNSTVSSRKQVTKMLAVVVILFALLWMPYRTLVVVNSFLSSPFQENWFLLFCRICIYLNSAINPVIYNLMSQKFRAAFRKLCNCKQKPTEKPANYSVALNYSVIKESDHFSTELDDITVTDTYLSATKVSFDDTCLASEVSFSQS
Chain of Acetylcholinesterase (Homo sapiens) (P22303 whole entry, looked up): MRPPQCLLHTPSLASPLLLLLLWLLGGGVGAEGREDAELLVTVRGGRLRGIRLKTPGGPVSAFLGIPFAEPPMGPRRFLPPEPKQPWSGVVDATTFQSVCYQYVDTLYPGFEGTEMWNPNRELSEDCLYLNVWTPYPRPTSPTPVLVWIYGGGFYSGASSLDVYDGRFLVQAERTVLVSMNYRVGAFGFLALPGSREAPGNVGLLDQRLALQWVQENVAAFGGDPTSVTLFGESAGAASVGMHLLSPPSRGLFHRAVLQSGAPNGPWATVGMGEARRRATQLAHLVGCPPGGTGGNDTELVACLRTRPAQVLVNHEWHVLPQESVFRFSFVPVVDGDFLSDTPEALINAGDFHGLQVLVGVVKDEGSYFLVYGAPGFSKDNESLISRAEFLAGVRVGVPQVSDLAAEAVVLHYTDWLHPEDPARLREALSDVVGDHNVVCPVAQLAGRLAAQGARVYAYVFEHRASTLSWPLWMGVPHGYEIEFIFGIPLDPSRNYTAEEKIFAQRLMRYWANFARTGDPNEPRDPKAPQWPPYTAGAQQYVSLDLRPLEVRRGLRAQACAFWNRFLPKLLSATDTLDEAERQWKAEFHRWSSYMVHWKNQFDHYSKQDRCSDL
Chain of Voltage-gated inwardly rectifying potassium channel KCNH2 (Homo sapiens) (Q12809 whole entry, looked up): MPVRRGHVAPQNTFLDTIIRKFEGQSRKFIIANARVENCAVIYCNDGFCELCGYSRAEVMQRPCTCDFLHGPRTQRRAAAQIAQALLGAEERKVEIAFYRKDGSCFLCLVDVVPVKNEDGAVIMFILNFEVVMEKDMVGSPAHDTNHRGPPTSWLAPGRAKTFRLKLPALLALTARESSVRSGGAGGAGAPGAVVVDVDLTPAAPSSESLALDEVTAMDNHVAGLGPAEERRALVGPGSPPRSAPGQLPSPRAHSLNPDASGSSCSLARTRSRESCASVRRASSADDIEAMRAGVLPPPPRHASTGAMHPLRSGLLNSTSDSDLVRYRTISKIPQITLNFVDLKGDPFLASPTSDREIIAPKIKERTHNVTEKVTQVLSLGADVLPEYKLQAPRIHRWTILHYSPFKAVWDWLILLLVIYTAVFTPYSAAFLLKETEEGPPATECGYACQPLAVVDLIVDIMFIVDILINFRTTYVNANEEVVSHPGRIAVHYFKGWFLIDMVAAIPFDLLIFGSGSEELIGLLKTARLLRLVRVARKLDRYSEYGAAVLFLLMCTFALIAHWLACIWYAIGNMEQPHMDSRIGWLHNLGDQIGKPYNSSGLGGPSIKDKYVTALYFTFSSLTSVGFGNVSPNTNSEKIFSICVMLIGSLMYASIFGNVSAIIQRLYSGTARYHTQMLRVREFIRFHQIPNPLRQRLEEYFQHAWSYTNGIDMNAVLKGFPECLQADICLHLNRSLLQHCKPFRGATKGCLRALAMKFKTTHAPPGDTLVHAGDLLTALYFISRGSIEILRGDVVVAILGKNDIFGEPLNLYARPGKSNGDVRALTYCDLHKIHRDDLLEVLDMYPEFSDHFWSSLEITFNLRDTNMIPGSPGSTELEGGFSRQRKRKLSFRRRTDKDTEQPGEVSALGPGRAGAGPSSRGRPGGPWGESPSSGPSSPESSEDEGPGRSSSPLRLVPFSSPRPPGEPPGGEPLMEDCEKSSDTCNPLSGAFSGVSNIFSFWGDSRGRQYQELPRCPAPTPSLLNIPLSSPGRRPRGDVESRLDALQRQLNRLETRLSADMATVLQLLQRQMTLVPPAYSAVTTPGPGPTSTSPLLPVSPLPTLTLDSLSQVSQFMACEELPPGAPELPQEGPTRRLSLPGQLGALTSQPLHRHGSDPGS
Chain of Cytochrome P450 2D6 (Homo sapiens) (P10635 whole entry, looked up): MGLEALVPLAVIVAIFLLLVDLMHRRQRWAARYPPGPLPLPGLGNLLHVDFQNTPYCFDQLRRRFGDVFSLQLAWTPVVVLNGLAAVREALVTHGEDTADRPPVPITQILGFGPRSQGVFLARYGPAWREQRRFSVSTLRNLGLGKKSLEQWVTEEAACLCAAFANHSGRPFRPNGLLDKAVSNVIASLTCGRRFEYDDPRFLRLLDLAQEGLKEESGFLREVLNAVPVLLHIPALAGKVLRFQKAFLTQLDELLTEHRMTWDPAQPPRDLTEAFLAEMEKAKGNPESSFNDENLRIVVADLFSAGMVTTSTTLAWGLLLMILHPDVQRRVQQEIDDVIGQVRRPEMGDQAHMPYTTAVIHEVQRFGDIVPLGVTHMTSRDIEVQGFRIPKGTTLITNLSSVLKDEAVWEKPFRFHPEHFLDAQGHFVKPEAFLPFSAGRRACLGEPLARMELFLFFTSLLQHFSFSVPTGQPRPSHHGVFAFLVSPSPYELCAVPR
Chain of Cytochrome P450 2C9 (Homo sapiens) (P11712 whole entry, looked up): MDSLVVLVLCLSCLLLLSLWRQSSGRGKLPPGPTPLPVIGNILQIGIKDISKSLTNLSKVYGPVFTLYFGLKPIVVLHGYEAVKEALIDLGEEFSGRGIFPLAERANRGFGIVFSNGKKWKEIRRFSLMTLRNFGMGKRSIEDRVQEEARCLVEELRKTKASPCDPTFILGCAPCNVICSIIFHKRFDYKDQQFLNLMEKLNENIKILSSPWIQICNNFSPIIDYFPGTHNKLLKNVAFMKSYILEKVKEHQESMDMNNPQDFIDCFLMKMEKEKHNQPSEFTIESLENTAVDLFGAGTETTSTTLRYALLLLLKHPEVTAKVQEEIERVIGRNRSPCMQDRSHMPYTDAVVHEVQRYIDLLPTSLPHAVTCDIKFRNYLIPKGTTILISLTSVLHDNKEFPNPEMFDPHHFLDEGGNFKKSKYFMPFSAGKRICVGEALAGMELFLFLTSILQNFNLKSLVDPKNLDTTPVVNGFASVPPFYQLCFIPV
Chain of Cytochrome P450 2C19 (Homo sapiens) (P33261 whole entry, looked up): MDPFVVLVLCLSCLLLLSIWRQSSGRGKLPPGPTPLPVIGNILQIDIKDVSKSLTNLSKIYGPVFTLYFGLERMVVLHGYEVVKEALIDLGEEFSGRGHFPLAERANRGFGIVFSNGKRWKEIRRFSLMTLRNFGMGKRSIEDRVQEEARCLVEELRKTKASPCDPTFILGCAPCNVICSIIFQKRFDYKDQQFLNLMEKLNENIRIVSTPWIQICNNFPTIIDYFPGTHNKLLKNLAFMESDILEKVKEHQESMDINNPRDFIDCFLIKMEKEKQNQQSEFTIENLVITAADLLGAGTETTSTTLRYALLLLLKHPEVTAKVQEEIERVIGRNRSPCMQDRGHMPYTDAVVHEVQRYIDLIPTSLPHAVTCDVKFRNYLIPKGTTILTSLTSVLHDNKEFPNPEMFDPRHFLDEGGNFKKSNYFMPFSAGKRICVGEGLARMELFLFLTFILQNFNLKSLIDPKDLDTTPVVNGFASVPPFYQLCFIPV
Chain of Cytochrome P450 3A4 (Homo sapiens) (P08684 whole entry, looked up): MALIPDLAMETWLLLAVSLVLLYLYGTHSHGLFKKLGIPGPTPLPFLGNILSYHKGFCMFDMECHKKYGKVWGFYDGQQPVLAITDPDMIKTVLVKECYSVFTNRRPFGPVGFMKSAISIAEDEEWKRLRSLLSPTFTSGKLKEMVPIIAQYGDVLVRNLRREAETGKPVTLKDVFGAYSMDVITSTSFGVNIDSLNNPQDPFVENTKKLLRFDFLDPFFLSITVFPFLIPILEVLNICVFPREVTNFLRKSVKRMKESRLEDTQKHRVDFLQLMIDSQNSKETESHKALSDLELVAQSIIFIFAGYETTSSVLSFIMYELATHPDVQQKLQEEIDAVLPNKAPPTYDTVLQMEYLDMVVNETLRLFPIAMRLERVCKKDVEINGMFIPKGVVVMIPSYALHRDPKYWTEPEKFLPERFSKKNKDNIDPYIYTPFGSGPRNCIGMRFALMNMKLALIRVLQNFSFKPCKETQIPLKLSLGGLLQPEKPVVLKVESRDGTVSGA

As to `CCSC(=O)Cl`, the compound was classed as inactive in [1], in assay [3] and in assay [5]. Besides, the Potency entry in assay [2], in [4], in assay [6], in assay [7], in [8] and in assay [9] was “inactive” throughout. Further, the Potency result in assay [10], in assay [11], in assay [12], in assay [13], in assay [14] and in assay [15] was “inactive” each time.
`NCCOS(=O)(=O)O`: the compound was called inactive in assay [1], in assay [3] and in [5]. The Potency entry in assay [2], in assay [4], in assay [6], in assay [7], in assay [16] and in [9] was “inactive” throughout. Moreover, the Potency entry in assay [10], in assay [17], in assay [11], in assay [12], in [13] and in [14] was “inactive” in each case. Also, the Potency result in assay [15] was “inactive”.
On to `CC(C)C(C)(N)C#N` (configuration not stated), for which the call in assay [1], in assay [3] and in assay [5] was inactive. Further, the Potency result in assay [2], in [4], in assay [6], in [7], in assay [8] and in assay [9] was “inactive” in each case. Moreover, the Potency entry in assay [10], in assay [17], in [11], in assay [12], in assay [13] and in assay [14] was “inactive” each time. Besides, the Potency entry in assay [15] was “inactive”.
With `CCNP(=S)(OC)O/C(C)=C/C(=O)OC(C)C` (configuration not stated), the compound was called inactive in assay [1], in [3] and in [5]. The Potency entry in assay [2], in assay [4], in [6], in assay [16], in assay [9] and in assay [10] was “inactive” in each case. The Potency in assay [7] is 9.69 µM (active); in [17], 31.7 µM (active); in assay [11], 0.0894 µM (active); in [12], 0.633 µM (active); in assay [13], 2.52 µM (active); in assay [15], 1.26 µM (active).
Consider `CCOc1cc(OP(=S)(OC)OC)nc(CC)n1`, for which the call in assay [1], in [3] and in assay [5] was inactive. Moreover, the Potency entry in [2], in [4], in [6], in assay [7], in assay [8] and in assay [16] was “inactive” in each case. Moreover, the Potency entry in assay [9], in assay [10], in [17], in assay [14] and in assay [15] was “inactive” in each case. Besides, in assay [11], the Potency is 35.6 µM (active).
For `CC(C)NCC(O)c1ccc([N+](=O)[O-])cc1` (configuration not stated), the call in assay [1], in [3] and in [5] was inactive. The Potency entry in [2], in assay [4], in assay [6], in assay [7], in assay [16] and in [9] was “inactive” throughout. Moreover, the Potency result in [10], in assay [11], in assay [12], in [13] and in [15] was “inactive” throughout. Moreover, in assay [17], the Potency is 27.5 µM (active).
